Source: the supplement of paper PMC10849652
Of roughly 7,900 targets only a part is listed; those with a hit were picked by preference. About 0.6% of all pairs of compound and target were hits.

Experiments:
Experiment in all cases: log2 fold change, soluble protein after heating vs DMSO (PISA); higher = thermal stabilisation; K562 cells, 10 uM, 30 min; active = over 0.2 and 3.5 SD of the protein, either way, in both replicates (recomputed)
[1] = compound: C[C@H](Nc1ncnc2nc[nH]c12)c1cc2cccc(Cl)c2c(=O)n1-c1ccccc1 [duvelisib]
Method in brief: (§1)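 K562 cells at 2×10^6 cells/mL were treated for 30 min with 10 μM compound, and aliquots were heated for 3 min over 48°C-58°C before pooling. Extraction used PBS with 0.5% NP-40 at 4°C, and soluble protein was the supernatant after 21,000xg for 90 min, measured by TMTpro 16plex LC-MS/MS with channel sums equalised. Thermal stability values, relative to control samples and from duplicates, are log2 fold changes.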

[2] = compound: Cc1cc(SCc2sc(-c3ccc(C(F)(F)F)cc3)nc2C)ccc1OCC(=O)O
Method in brief: as §1

[3] = compound: Cc1nc(Nc2ncc(C(=O)Nc3c(C)cccc3Cl)s2)cc(N2CCN(CCO)CC2)n1 [dasatinib]
Method in brief: as §1

[4] = compound: Cn1cncc1[C@@](N)(c1ccc(Cl)cc1)c1ccc2c(c1)c(-c1cccc(Cl)c1)cc(=O)n2C [tipifarnib]
Method in brief: as §1

[5] = compound: C[C@@H](Oc1cc(-c2cnn(C3CCNCC3)c2)cnc1N)c1c(Cl)ccc(F)c1Cl [crizotinib]
Method in brief: as §1

[6] = compound: C[C@@H]1COCCN1C2=NC(=NC(=C2)C3(CC3)S(=O)(=O)C)C4=C5C=CNC5=CC=C4
Method in brief: as §1

[7] = compound: C[C@H](C1=CC=C(C=C1)C(=O)NC2=C3C=CNC3=NC=C2)N
Method in brief: as §1

[8] = compound: Cc1cc(Nc2cc(CN3CCOCC3)c3nc(C)c(Cc4ccc(Cl)cc4F)n3n2)n[nH]1 [gandotinib]
Method in brief: as §1

[9] = compound: Cc1cc(Nc2cc(N3CCN(C)CC3)nc(Sc3ccc(NC(=O)C4CC4)cc3)n2)n[nH]1 [tozasertib]
Method in brief: as §1

[10] = compound: Cc1ccc(-n2nc(C(C)(C)C)cc2NC(=O)Nc2ccc(OCCN3CCOCC3)c3ccccc23)cc1 [doramapimod]
Method in brief: as §1

[11] = compound: Cc1ccc(NC(=O)c2ccc(CN3CC[C@H](N(C)C)C3)c(C(F)(F)F)c2)cc1Nc1nccc(-c2cncnc2)n1 [bafetinib]
Method in brief: as §1

[12] = compound: Cc1cccc(CC(=O)N2CCc3c2ccc(-c2cn(C)c4ncnc(N)c24)c3F)n1
Method in brief: as §1

[13] = compound: Cc1cn(-c2cc(NC(=O)c3ccc(C)c(Nc4nccc(-c5cccnc5)n4)c3)cc(C(F)(F)F)c2)cn1 [nilotinib]
Method in brief: as §1

[14] = compound: Cc1nc(Nc2n[nH]c3c2CN(C(=O)N[C@H](CN(C)C)c2ccccc2)C3(C)C)c2sccc2n1
Method in brief: as §1

[15] = compound: Cc1ncc(-c2ccnc(Nc3ccc(S(C)(=O)=O)cc3)n2)n1C(C)C
Method in brief: as §1

[16] = compound: Cn1cc(-c2ccc3c(c2)CCN3C(=O)Cc2cccc(C(F)(F)F)c2)c2c(N)ncnc21
Method in brief: as §1

[17] = compound: FC(F)(F)c1ccc(/C=C/c2nc(COc3ccc(CCCCn4ccnn4)cc3)co2)cc1 [mubritinib]
Method in brief: as §1

[18] = compound: CS(=O)(=O)c1ccc(-c2cnc(N)c(C(=O)Nc3ccccc3)n2)cc1
Method in brief: as §1

[19] = compound: Cc1ccc(C(=O)N(CCCN)[C@@H](c2nc3cc(Cl)ccc3c(=O)n2Cc2ccccc2)C(C)C)cc1 [ispinesib]
Method in brief: as §1

[20] = compound: Cn1cc(-c2ccc3nnc(C(F)(F)c4ccc5ncccc5c4)n3n2)cn1
Method in brief: as §1

Measured: log2 fold change

ENTR1 (UniProt Q96C92)
inactive: [1] 0.003 | [2] 0.048 | [3] 0.003 | [4] 0.259

EIF2AK3 (UniProt Q9NZJ5)
active: [16] 0.845
inactive: [5] -0.062 | [6] 0.181 | [7] 0.109 | [1] 0.031 | [8] -0.113 | [9] -0.359 | [2] 0.188 | [10] 0.032 | [11] 0.082 | [12] 0.535 | [13] -0.201 | [14] -0.072 | [3] -0.017 | [15] -0.067 | [4] -0.057 | [17] 0.019

ELOVL5 isoform 2 (UniProt Q9NYP7)
Sequence of UniProt Q9NYP7 (Q9NYP7 whole entry, looked up): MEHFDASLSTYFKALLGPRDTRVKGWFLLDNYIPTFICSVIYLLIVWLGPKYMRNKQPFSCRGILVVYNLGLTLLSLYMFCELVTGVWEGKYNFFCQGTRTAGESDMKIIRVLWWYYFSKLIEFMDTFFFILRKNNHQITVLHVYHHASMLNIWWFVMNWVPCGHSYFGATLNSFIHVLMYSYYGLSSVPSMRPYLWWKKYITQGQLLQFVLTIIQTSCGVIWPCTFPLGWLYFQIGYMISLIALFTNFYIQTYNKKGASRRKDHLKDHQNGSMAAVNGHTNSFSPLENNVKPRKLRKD
inactive: [18] 0.038 | [6] 0.048 | [7] -0.004 | [1] 0.074 | [8] -0.34 | [9] -0.01 | [2] 0.082 | [19] -0.311 | [11] -0.166 | [12] 0.124 | [13] -0.182 | [14] 0.021 | [3] -0.147 | [15] -0.054 | [16] 0.063 | [20] 0.011 | [4] -0.204 | [17] 0.068

EEF1D isoform 3 (UniProt P29692)
inactive: [9] 0.212 | [17] -0.014

DENND10 (UniProt Q8TCE6)
Sequence of UniProt Q8TCE6 (Q8TCE6 whole entry, looked up): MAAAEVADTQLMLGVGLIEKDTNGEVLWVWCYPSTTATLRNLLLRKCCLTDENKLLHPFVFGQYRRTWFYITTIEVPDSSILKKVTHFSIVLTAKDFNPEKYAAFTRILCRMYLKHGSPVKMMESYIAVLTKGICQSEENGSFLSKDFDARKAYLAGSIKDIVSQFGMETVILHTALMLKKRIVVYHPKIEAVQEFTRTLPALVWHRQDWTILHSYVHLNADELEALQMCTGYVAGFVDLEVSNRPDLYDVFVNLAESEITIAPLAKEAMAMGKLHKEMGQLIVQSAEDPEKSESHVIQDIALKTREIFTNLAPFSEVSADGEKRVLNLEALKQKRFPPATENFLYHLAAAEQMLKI
active: [6] 0.298
inactive: [18] 0.046 | [7] -0.015 | [1] 0.044 | [9] -0.063 | [2] 0.03 | [19] -0.021 | [11] 0.033 | [13] -0.266 | [14] -0.032 | [3] -0.129 | [15] -0.353 | [16] -0.131 | [20] -0.064 | [4] 0.034 | [17] 0.077

DHRS13 (UniProt Q6UX07)
Sequence of UniProt Q6UX07 (Q6UX07 whole entry, looked up): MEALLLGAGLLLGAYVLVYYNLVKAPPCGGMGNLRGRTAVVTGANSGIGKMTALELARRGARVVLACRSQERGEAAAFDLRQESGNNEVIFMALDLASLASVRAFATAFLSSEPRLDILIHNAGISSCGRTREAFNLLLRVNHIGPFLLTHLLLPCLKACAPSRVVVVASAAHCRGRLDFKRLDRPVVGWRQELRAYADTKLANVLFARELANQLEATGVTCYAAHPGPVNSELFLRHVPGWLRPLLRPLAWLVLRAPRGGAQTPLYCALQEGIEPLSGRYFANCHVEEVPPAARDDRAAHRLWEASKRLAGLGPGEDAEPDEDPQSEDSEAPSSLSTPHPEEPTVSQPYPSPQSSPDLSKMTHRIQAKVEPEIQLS
inactive: [18] 0.107 | [5] 0.127 | [7] 0.058 | [1] -0.013 | [8] 0.064 | [9] 0.104 | [2] 0.139 | [10] 0.123 | [19] -0.034 | [12] -0.208 | [13] 0.197 | [14] -0.153 | [3] 0.005 | [15] -0.106 | [16] 0.021 | [20] -0.168 | [17] 0.049

DOP1A (UniProt Q5JWR5)
Sequence of UniProt Q5JWR5 (Q5JWR5 whole entry, looked up): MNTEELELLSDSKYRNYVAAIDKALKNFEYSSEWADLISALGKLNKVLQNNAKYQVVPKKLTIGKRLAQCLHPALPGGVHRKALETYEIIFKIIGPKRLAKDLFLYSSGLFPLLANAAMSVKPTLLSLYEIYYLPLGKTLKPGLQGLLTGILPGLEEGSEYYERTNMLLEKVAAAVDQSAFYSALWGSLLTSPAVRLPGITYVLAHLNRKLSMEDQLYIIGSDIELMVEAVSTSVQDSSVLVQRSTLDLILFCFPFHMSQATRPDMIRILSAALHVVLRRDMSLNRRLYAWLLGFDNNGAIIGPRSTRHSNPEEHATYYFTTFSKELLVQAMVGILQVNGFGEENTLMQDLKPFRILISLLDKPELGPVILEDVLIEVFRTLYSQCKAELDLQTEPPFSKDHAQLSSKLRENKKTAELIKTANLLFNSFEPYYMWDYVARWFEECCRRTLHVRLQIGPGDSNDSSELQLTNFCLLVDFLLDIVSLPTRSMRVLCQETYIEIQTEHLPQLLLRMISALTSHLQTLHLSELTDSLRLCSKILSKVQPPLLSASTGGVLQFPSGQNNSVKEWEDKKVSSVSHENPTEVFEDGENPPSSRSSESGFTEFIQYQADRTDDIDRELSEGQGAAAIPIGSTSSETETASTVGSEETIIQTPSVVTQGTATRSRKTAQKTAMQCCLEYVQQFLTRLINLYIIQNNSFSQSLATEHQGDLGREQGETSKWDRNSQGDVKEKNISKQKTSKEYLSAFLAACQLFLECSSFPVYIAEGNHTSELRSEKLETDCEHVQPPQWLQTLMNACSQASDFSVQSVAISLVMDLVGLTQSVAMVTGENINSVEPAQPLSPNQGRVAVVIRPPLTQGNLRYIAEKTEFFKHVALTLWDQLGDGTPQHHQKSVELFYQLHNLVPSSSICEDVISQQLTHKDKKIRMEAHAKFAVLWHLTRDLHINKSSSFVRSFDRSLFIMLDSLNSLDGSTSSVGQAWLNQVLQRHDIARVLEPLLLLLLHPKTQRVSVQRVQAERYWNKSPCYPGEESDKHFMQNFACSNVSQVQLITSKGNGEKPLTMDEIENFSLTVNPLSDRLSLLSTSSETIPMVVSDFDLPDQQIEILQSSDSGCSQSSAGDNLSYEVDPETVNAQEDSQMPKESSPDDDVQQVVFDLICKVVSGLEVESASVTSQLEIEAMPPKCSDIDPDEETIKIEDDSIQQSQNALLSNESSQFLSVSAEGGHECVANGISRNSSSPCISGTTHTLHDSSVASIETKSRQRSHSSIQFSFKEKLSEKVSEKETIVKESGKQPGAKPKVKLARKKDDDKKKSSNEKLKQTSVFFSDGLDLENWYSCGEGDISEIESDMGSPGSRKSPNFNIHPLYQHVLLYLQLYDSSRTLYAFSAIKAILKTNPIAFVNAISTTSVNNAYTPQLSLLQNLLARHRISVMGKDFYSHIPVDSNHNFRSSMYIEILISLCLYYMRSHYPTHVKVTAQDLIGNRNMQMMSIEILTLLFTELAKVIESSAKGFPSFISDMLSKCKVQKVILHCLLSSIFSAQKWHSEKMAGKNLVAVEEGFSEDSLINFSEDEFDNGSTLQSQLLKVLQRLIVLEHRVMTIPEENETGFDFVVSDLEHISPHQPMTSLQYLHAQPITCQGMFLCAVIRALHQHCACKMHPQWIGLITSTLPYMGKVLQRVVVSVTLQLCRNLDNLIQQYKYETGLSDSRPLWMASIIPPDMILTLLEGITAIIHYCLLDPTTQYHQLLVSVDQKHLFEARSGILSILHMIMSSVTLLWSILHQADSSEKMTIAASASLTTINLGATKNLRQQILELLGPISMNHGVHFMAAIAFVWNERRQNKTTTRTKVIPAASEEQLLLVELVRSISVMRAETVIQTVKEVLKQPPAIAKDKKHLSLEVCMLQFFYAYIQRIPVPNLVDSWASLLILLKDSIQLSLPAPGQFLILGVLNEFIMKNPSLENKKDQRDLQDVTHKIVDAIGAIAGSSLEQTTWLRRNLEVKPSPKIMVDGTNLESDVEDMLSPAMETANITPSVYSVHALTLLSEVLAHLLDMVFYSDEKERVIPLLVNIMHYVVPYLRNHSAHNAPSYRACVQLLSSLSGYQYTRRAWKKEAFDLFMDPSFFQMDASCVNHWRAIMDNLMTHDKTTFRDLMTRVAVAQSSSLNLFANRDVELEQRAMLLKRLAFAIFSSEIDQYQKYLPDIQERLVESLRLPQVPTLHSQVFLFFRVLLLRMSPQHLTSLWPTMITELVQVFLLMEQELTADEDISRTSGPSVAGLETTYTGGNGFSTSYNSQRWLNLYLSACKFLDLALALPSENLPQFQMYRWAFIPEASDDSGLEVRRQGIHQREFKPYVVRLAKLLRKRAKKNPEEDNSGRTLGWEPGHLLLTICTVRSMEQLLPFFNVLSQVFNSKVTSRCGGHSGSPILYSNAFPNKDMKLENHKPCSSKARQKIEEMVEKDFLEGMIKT
inactive: [6] 0.007 | [11] -0.091 | [17] 0.127

DOLPP1 (UniProt Q86YN1)
Sequence of UniProt Q86YN1 (Q86YN1 whole entry, looked up): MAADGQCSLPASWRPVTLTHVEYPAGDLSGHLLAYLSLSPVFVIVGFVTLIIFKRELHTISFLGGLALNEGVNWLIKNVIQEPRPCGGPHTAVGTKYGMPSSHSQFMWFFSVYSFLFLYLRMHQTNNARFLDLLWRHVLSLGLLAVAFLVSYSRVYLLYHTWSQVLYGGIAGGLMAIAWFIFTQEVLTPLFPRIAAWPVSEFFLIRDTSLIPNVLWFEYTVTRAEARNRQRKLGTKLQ
active: [19] 0.358
inactive: [5] -0.082 | [7] -0.135 | [9] 0.038 | [10] -0.026 | [11] -0.089 | [13] 0.035 | [14] -0.062 | [15] -0.023 | [16] -0.045 | [20] -0.006 | [4] 0.075 | [17] 0.021

DERPC (UniProt P0CG12)
inactive: [5] 0.029 | [1] 0.191 | [8] 0.006 | [2] -0.113 | [10] -0.099 | [19] 0.07 | [11] -0.06 | [12] -0.193 | [13] 0.044 | [14] -0.04 | [3] 0.227 | [15] -0.126 | [20] 0.245 | [17] 0.049

EID1 (UniProt Q9Y6B2)
Sequence of UniProt Q9Y6B2 (Q9Y6B2 whole entry, looked up): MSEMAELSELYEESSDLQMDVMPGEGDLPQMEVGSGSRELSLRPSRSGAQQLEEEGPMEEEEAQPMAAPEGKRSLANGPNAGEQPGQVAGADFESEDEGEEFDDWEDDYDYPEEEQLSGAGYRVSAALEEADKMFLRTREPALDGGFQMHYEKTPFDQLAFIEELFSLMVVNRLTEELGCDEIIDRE
inactive: [18] -0.14 | [6] -0.424 | [8] 0.275 | [9] -0.142 | [12] -0.438 | [13] -0.022 | [14] -0.084 | [15] -0.032 | [4] -0.097 | [17] 0.208

DENND1A isoform 6 (UniProt Q8TEH3)
Sequence of UniProt Q8TEH3 (Q8TEH3 whole entry, looked up): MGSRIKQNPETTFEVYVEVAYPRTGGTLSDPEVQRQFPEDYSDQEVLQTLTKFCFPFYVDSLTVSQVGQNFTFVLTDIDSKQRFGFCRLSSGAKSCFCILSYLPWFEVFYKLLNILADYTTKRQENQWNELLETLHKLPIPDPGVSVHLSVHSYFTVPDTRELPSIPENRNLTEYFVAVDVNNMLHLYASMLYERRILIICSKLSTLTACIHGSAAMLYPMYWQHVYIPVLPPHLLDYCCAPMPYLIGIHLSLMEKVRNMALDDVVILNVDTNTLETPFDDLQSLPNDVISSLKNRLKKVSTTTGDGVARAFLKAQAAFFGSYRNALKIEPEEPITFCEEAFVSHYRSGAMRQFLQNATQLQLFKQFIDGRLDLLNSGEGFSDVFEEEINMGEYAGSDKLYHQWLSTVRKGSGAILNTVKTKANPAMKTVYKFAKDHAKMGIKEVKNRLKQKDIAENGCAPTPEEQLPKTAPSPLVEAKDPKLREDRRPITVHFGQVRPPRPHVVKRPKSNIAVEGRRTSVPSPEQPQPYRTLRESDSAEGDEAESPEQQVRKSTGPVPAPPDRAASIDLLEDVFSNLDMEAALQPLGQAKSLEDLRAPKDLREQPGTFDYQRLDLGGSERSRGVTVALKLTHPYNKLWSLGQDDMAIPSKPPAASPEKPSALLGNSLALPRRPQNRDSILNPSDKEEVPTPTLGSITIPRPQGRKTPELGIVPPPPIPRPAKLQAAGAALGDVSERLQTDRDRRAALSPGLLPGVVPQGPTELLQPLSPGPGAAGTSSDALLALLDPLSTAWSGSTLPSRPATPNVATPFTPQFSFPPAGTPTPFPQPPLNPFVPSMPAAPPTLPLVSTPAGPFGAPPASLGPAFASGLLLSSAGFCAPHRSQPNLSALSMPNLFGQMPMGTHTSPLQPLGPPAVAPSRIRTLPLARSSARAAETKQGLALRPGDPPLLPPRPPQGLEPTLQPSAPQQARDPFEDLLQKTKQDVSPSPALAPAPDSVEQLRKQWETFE
inactive: [5] -0.231 | [9] -0.093 | [10] 0.374 | [11] -0.086 | [4] -0.113

DNAL1 (UniProt Q4LDG9)
inactive: [5] -0.035 | [6] 0.011 | [7] 0.025 | [1] -0.013 | [2] -0.102 | [10] -0.067 | [19] -0.082 | [11] 0.035 | [3] 0.017 | [16] 0.186 | [20] 0.012

CTNNBL1 (UniProt Q8WYA6)
inactive: [11] -0.12 | [4] 0.022

EEF2K (UniProt O00418)
inactive: [6] -0.044 | [7] 0.4 | [8] 0.13 | [19] -0.208 | [12] 0.007 | [16] -0.108 | [20] 0 | [4] -0.092 | [17] -0.371
